Laboratory results taken from PubChem BioAssay (NCI).
Compounds without any hit were thinned out: in the full panel of roughly 79,000, 15% have a hit. Calls of active or inactive are those of the source. Cut-off read from the data, not from the text of the source: active = growth inhibition above about 70%; inactive = the rest.

Columns and labels:
[1] = NCI Yeast Anticancer Drug Screen. Data for the rad52 strain (AID 147);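 note: 0% = growth of vehicle-treated control cultures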; conditions: S. cerevisiae rad52 mutant growth inhibition, active compounds read high
How it was run: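 Here a repair-compromised yeast strain receives each compound; its growth is then quantified and normalised to vehicle-only controls.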

[2] = NCI Yeast Anticancer Drug Screen. Data for the wt1 strain (AID 149);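 note: 0% = growth of vehicle-treated wt1 cultures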; conditions: S. cerevisiae wt1 strain (SPY 50644) growth inhibition, active compounds read high
How it was run: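 Readout: yeast growth inhibition, normalised to vehicle controls, in the wt1 strain exposed to test compounds.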

[3] = NCI Yeast Anticancer Drug Screen. Data for the rad50EPP+ strain (AID 151);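 note: 0% = growth of vehicle-treated control cultures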; conditions: S. cerevisiae rad50 mutant strain, active compounds read high
How it was run: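 Read-out is yeast growth inhibition relative to vehicle; cells used were the rad50EPP+ strain.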

[4] = NCI Yeast Anticancer Drug Screen. Data for the mgt1 strain (AID 153); conditions: S. cerevisiae mgt1 mutant growth inhibition, active compounds read high
How it was run: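 Measured: inhibition of mgt1 yeast growth by compound, normalized to vehicle-treated cultures.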

[5] = NCI Yeast Anticancer Drug Screen. Data for the rad50 strain (AID 155);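 note: 0% = growth of vehicle-only cultures of the same strain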; conditions: S. cerevisiae rad50 strain growth inhibition, active compounds read high
How it was run: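 Compounds were tested on a yeast strain with an engineered DNA damage repair alteration; the reported value is growth inhibition normalised to vehicle treatment.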

[6] = NCI Yeast Anticancer Drug Screen. Data for the mec2-1 strain (AID 157); conditions: S. cerevisiae mec2-1 strain, active compounds read high
How it was run: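 Using mec2-1 yeast: add compound, measure growth, express inhibition versus vehicle-treated cultures.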

Measured: growth inhibition

CCOP(=O)(OCC)/C(C#N)=C\c1cccc2ccccc12
inactive: [1]; at 1.2 µM -2% | [1]; at 3.7 µM -1% | [1]; at 11.0 µM 12% | [2]; at 1.2 µM 2% | [2]; at 3.7 µM 8% | [2]; at 11.0 µM 6% | [3]; at 1.2 µM 8% | [3]; at 3.7 µM 10% | [3]; at 11.0 µM 3% | [3]; at 33.0 µM 22% | [3]; at 100.0 µM 41% | [4]; at 1.2 µM -6% | [4]; at 3.7 µM -10% | [4]; at 11.0 µM -21% | [5]; at 1.2 µM -4% | [5]; at 3.7 µM 1% | [5]; at 5.0 µM (retest, dose inferred, filed as 0.5) 14% | [5]; at 11.0 µM 22% | [6]; at 1.2 µM 4% | [6]; at 3.7 µM 16%
active: [1]; at 33.0 µM 92% | [1]; at 100.0 µM 97% | [2]; at 33.0 µM 87% | [2]; at 100.0 µM 98% | [4]; at 33.0 µM 84% | [4]; at 100.0 µM 98% | [5]; at 33.0 µM 92% | [5]; at 50.0 µM (retest, dose inferred, filed as 5.0) 90% | [5]; at 50.0 µM 85.7% | [5]; at 100.0 µM 98%
